Tau FP inhib = blocks human tau fibril formation measured by polarization | P10636 | K18 P301L tau heparin fibrillization, Alexa594 FP, 6 h | Potency, µM (top dose mostly 57.7 µM), usual class: inhibitors | actives 0.39% (n = 280,000); active = well fitted curve in the direction sought with a large enough effect; inconclusive = small, poorly fitted or top-dose-only effect, or another doubt; inactive = no such curve, though single readings can be large; an effect the other way counts as inactive or inconclusive; note: nearly all actives have a fitted effect of over 55% in size
Target sequence (P10636 561-689 P618L limits assumed): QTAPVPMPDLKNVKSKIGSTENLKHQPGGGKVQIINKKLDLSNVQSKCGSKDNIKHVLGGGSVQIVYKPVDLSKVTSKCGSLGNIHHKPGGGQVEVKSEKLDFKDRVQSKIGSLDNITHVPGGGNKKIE
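Recombinant K18 P301L […], labeled with Alexa 594 at 0.24 uM over 15 uM unlabeled; heparin inducer 20 uM final; 37 C, 6 hr; FP endpoint.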
ALDH1A1 inh = ALDH1A1 (human) enzyme inhibition | actives 7.3% (n = 220,000) | Potency, µM (top dose mostly 75.3 µM), actives largely listed as inhibitors | AID 1030 | Purified ALDH1A1, NADH fluorescence, propionaldehyde substrate
Tau fibril ThT = blocks human tau fibril formation measured by thioflavin T. recombinant tau K18 P301L, heparin-induced fibrillization, ThT fluorescence. Potency, µM (doses to about 57.4 µM), usual class: inhibitors. actives 2.1% (n = 270,000). AID 1460; active = well fitted curve in the direction sought with a large enough effect; inconclusive = small, poorly fitted or top-dose-only effect, or another doubt; inactive = no such curve, though single readings can be large; an effect the other way counts as inactive or inconclusive; note: nearly all actives have a fitted effect of over 55% in size
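ThT emission at 510 nm, taken 1 hr after adding 30 uM dye, quantifies aggregates formed when 20 uM heparin acts on human tau K18 P301L for 6 hr at 37 C.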
KDM4E inh = JMJD2E (human) inhibition | B2RXH2 | JMJD2E catalytic domain, FDH-coupled NADH fluorescence (FDH is formaldehyde dehydrogenase) | Potency, µM (titrated, usually from 57.1 µM), usual class: inhibitors | actives 1.6% (n = 230,000) | AID 2147; note: nearly all actives have a fitted effect of over 50% in size
Tau fluor counter = counter-screen for tau fibril formation inhibitors; tau K18 P301L Alexa594 fluorescence, heparin fibrillization; Potency, µM (doses to about 57.7 µM); actives 0.93% (n = 280,000); active = well fitted curve in the direction sought with a large enough effect; inconclusive = small, poorly fitted or top-dose-only effect, or another doubt; inactive = no such curve, though single readings can be large; an effect the other way counts as inactive or inconclusive; note: nearly all actives have a fitted effect of over 55% in size
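Human tau K18 P301L (15 uM unlabeled, 0.24 uM Alexa 594-labeled) in 100 mM sodium acetate pH 7 with 20 uM heparin, 6 hr at 37 C. ThT 30 uM added, 1 hr ambient; Alexa 594 FP and total fluorescence read at 555/632 nm.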
HPGD inh = blocks human HPGD enzyme activity. P15428. purified HPGD, NADH fluorescence kinetic, PGE2 substrate. Potency, µM, hits mostly inhibitors. actives 4.3% (n = 150,000). AID 894
Target sequence (P15428 whole entry, looked up): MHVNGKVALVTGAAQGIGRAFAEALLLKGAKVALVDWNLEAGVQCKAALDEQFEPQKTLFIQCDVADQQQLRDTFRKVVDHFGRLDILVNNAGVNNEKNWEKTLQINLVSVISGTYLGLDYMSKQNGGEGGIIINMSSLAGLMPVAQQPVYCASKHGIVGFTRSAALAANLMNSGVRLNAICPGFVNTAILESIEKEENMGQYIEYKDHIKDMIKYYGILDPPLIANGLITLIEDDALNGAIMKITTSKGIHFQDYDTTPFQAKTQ
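NADH formation kinetics: reaction with 30 uM PGE2 and 1 mM NAD+ (final), 20 nM enzyme, Tris-HCl pH 8 with Tween 20, after 15 min compound preincubation at room temperature. Fluorescence change, last versus first of five reads.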
Hits are given with their value; i = inactive; ? = inconclusive; nt = no result shown; [ ] = dose if it differs, or a comment. Only some compounds are listed: those with a hit (about 9.9% of all), similar ones and a draw of the others. Unless noted, calls come from the whole dose curve; as a rule, active = well fitted inhibition curve with a large enough effect (not every such curve was filed as active); inconclusive = small, poorly fitted or top-dose-only effect, or another doubt; inactive = no such curve, though single readings can be large or run the other way.

SMILES	Tau FP inhib	ALDH1A1 inh	Tau fibril ThT	KDM4E inh	Tau fluor counter	HPGD inh
C=CCC(Nc1ccccc1)C12C=CC(O1)C(C(=O)OC)=C2C(=O)OC (stereo not given)	i	i	7.9µM	i	i	i
COc1cccc(/C=N/Nc2nc(Nc3ccccc3)nc(-n3nc(C)cc3C)n2)c1O	i	i	?	20µM	?	i
COc1cccc(-c2cc(C(=O)N3CCCc4ccccc43)no2)c1	i	?	?	i	i	i
Cc1cc(Br)cn2ccnc12	i	i	i	i	i	i
O=C(NNC(=S)NC(=O)c1cccs1)c1ccc(NC(=O)c2ccccc2)cc1	i	?	?	?	i	i
O=C(Nc1ccc(OC(F)F)c(Cl)c1)C(c1ccccc1)c1ccccc1	28.2µM	14.1µM	i	i	?	i
O=C(c1ccccc1)N1CCN(CCc2ccncc2)CC1	i	nt	i	nt	i	nt
COc1ccc(Nc2nc(S(=O)(=O)c3ccc(C)cc3)c(Cl)s2)cc1	i	i	i	i	10µM[quencher]	i
CC(C)(C)c1ccc(OCC(=O)N/N=C/C2CC=CCC2)cc1 (stereo not given)	i	32µM	i	i	i	nt
O=C(NCc1ccc(F)cc1)c1ccc(CS(=O)(=O)Cc2ccccc2F)o1	i	13µM	i	i	i	i
CCC(C)c1ccc(NC(=O)c2cccs2)cc1 (stereo not given)	?	i	i	i	?	i
Cc1nn(-c2ccccc2)c(N2CCCC2)c1/C=C1\N=C(c2ccc(OC(C)C)cc2)OC1=O	i	i	10µM	i	i	i
COc1ccc2oc(-c3ccc(O)cc3)cc(=O)c2c1	i	?	?	?	?	?
c1ccc(Nc2ccc(-n3ccnc3)nn2)cc1	i	i	?	i	i	nt
CC(=O)Nc1sc2c(c1C#N)CCC2	i	i	i	i	i	nt
CCOC(=O)c1ccc(Oc2cn[nH]c2-c2ccc(O)cc2O)cc1	?	nt	?	?	12.6µM[quencher]	nt
C=CCn1c(O)c(CN2CCN(Cc3ccccc3)CC2)c(C)c(C#N)c1=O	?	?	16µM	?	i	i
COc1ccc2nc(SC)c(C#N)cc2c1	i	i	i	i	i	nt
O=C(NCCNC(=O)C(c1ccccc1)c1ccccc1)c1ccco1	i	40µM	i	i	i	i
O=C(C1CCC(CNS(=O)(=O)c2cccs2)CC1)N1CCCCC1 (stereo not given)	i	?	i	i	i	3.2µM
O=C1CCCN1CC(O)CS(=O)(=O)c1ccccc1 (stereo not given)	i	i	i	i	i	i
CCOC(=O)COc1c(Cl)cc(C2NC(=S)NC(c3ccccc3)=C2C(C)=O)cc1OCC (stereo not given)	i	i	i	i	i	i
Cc1noc(C)c1CS(=O)(=O)c1ccc([N+](=O)[O-])cc1	i	31.6µM	i	i	i	nt
CCOc1ccc(C(C)=O)cc1COC(=O)C1=COCCO1	i	14µM	i	i	i	i
Fc1ccc(-c2cc(-c3ccccc3)c3c(n2)-c2cc(F)ccc2OC3)cc1	?	nt	i	nt	i	nt
SMILES	Tau FP inhib	ALDH1A1 inh	Tau fibril ThT	KDM4E inh	Tau fluor counter	HPGD inh
CCn1nnnc1-c1ccc(OC)c(S(=O)(=O)NCc2ccccc2)c1	i	1.89µM	i	i	i	20µM
C=CCn1c(SCC(=O)NCCOC)nc2scc(-c3ccco3)c2c1=O	16µM	7.9µM	22µM	i	i	i
CCOC(=O)c1nc(C)nc(Sc2n[nH]c(-c3cc(C(F)(F)F)cc(C(F)(F)F)c3)n2)c1C	i	nt	i	i	i	nt
Cc1nn(-c2ccccc2)c2c1C(c1ccccc1)C(C#N)=C(N)O2 (stereo not given)	i	3.5µM	?	i	i	32µM
Cc1ccc(C(NC(=O)NC(C)c2ccccc2)C(Cl)(Cl)Cl)cc1F (stereo not given)	i	i	i	i	i	i
CCOc1ccc(N(C(=O)c2ccc(C)cc2)S(=O)(=O)c2ccc3c(c2)n(C)c(=O)n3C)cc1	i	nt	?	nt	i	nt
CCN(CC)c1ccc(/C=N/NC(=O)Cc2nnc(NC(=O)Nc3ccccc3)s2)cc1	i	?	?	?	7.08µM[quencher]	?
O=c1cnc2cncnc2n1Cc1ccccc1Cl	nt	3.55µM	nt	nt	nt	nt
CCOc1cc(/C=C2/SC(=S)N(C)C2=O)ccc1Oc1ccc([N+](=O)[O-])cc1[N+](=O)[O-]	i	0.398µM	?	i	i	nt
C=C1c2cccc(O)c2C(O)=C2C(=O)[C@@]3(O)C(O)=C(C(N)=O)C(=O)[C@@H](N(C)C)[C@@H]3[C@@H](O)[C@H]12	nt	i	nt	?	nt	10µM
Cc1sc(-n2c(C)cc(/C=N/n3cnnc3)c2C)c(C#N)c1C	i	3.98µM	i	i	i	nt
Cc1nnc(NC(=O)CSCc2cc(=O)c3ccccc3[nH]2)s1	i	nt	i	nt	i	nt
Cc1ccc(-c2nn3c(C)nnc3c3ccccc23)cc1S(=O)(=O)NCCN1CCOCC1	i	i	i	?	i	i
c1ccc(CN(CCN(Cc2ccccn2)Cc2ccccn2)Cc2ccccn2)nc1	i	i	?	nt	i	nt
O=C(NC1CCCc2ccccc21)C1CCN(C(=O)c2sccc2-n2cccc2)CC1 (stereo not given)	i	1µM	?	i	i	i
CC(C)CNS(=O)(=O)c1ccc(CCC(=O)N2CCN(c3ccc(F)cc3)CC2)cc1	i	?	i	i	i	nt
Cn1c(=O)c2c(nc(N3CCN(c4ccccn4)CC3)n2Cc2ccccc2Cl)n(C)c1=O	i	1.1µM	i	i	i	i
C(=N\c1nccs1)/c1c[nH]c2ccccc12	i	13µM	i	i	i	i
Cc1ccc(C)c(C(=O)CSc2n[nH]c(C)n2)c1	i	?	i	?	i	nt
Cc1ccc(C(=O)NNc2c3ccccc3nc3ccccc23)cc1	?	nt	3.16µM	i	11.2µM[quencher]	nt
Cc1cc(=O)n(Cc2ccc(Cl)cc2)c2c1c(C)nn2-c1ccccc1	i	nt	i	nt	i	nt
CCn1c2ccc(Cl)cc2c2nc3ccccc3nc21	i	i	16µM	i	i	i
CNc1ccc(Br)cc(C(=O)/C=C/c2cccc(OC)c2OC)c1=O	?	15.8µM	14.1µM	28.2µM	?	14.1µM
CCOc1ccc(NC(=O)CSc2nnc(-c3ccccn3)n2N)cc1	i	11µM	?	i	i	i
COCCc1ccc(OC[C@H](O)CNC(C)C)cc1	nt	i	nt	i	nt	i
COc1ccc(CCN2CC34C=CC(O3)C(C(=O)NCc3ccccc3)C4C2=O)cc1OC (stereo not given)	i	i	i	i	i	10µM
O=C(NCc1ccc(F)cc1)c1ccc(CS(=O)(=O)Cc2ccc(F)cc2)o1	i	i	i	i	i	i
Cc1c(NC(=O)Cc2ccc(F)cc2)cccc1-c1nc2cccnc2s1	?	nt	i	nt	20µM[quencher]	nt
CCOC(=O)c1c(NC(=O)CSc2nnc(-c3cccc(C)c3)n2CC)sc(C(C)=O)c1C	i	i	i	i	i	15.8µM
